Screening data (PubChem)
FBW7 act: FBW7 E3 ligase activators, primary screen, biochemical, AlphaScreen, human. hit rate 0.13% among 650,000. F-box/WD repeat-containing protein 7 (Homo sapiens), Q969H0. normalized activity (activation), % at 26.1 µM. AlphaScreen FBW7–phospho-cyclin E peptide binding, activator screen. AID 1259310, 2017; in the data active = normalized activity above about 1.9%;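 note: purified mutant Fbw7 with reduced substrate affinity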
GPR151 ag: activators of human GPR151, primary screen, cell-based, PathHunter beta-arrestin, luminescence; PathHunter beta-arrestin GPR151 cells; activation, % at 11.2 µM; hit rate 1% among 650,000; AID 1508602, 2020; in the data active = activation above about 4.9%
TEAD-YAP inh: TEAD-YAP interaction inhibition, primary screen, TEAD-YAP interaction inhibitor project, luminescence, HEK-TIYL cells | TEAD-Gal4/YAP UAS-luciferase luminescence | inhibition, % at 9.12 µM | hit rate 1.4% among 640,000 | AID 1259422, 2018; in the data active = inhibition above about 32%
MITF primary: MITF inhibitors, primary screen, biochemical, AlphaScreen, human. hit rate 0.91% among 650,000. inhibition, % at 2.6 µM. AlphaScreen MITF homodimerization, bead proximity signal. Microphthalmia-associated transcription factor (Homo sapiens), O75030; in the data active = inhibition above about 50%
Target sequence (O75030 whole entry, looked up): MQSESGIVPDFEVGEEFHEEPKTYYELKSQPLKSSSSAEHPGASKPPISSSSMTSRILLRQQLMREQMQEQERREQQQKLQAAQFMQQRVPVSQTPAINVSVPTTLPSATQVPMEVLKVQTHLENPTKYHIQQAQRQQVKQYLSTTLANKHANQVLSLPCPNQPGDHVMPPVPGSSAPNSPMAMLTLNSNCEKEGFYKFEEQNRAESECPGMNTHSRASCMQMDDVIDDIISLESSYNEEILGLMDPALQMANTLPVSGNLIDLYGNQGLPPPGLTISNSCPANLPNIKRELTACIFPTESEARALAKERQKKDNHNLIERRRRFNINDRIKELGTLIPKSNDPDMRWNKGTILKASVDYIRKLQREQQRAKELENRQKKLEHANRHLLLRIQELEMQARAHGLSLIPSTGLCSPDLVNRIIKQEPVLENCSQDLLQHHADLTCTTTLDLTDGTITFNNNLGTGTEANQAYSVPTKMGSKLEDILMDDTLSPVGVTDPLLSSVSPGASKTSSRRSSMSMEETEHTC
GPR151 confirm: GPR151 activators, triplicate retest, confirmation, cell-based, PathHunter beta-arrestin, luminescence; 6,700 tested, under 10 active; GPR151 PathHunter beta-arrestin cells, 90 min; % of EA-reagent control over plate median; AID 1508609, 2020; shares compounds with GPR151 ag; activation, % at 11.2 µM;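 active = mean percent activation across replicates above the confirmation screen cutoff of 4.91%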
GPR119 ag: GPR119 activators in beta-arrestin cells, counter-screen for GPR151 activator project, cell-based, PathHunter beta-arrestin, luminescence, triplicate; shares compounds with GPR151 ag; 90 min; 0 = compound-well median, 100 = enzyme-acceptor control; activation, % at 11.2 µM; hit rate 0.3% among 6,700;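 active = mean percent activation in the counterscreen above 29.09%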;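 note: counterscreen on off-target GPR119 to flag nonselective hits from the GPR151 activator screen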
Large screens that a line does not name were inactive (follow-up assays come after a bar, where shown); ! = not active in a repeat. An excerpt weighted towards active compounds, which were near 3.5% of everything screened.

CCc1ccccc1N(CC(=O)Nc1ccc(F)c(F)c1)S(C)(=O)=O	GPR151 ag 6.7 | GPR151 confirm inactive | GPR119 ag inactive
COc1ccc(S(=O)(=O)Nc2cccc([N+](=O)[O-])c2)c(Cl)c1Cl	GPR151 ag 5.2 | GPR151 confirm inactive | GPR119 ag inactive
CCn1c(SCC(=O)N(C)Cc2ccccc2)nnc1-c1cccs1	none
COc1ccc2c(c1)CC(C(=O)Nc1ccc(-c3ccnc(N)n3)cc1)CO2 (centres undefined)	FBW7 act 13.9, GPR151 ag 5.2 | GPR151 confirm inactive | GPR119 ag inactive
CCOCCCNC(=O)c1cnn2c(C)c(Cc3ccccc3Br)c(C)nc12	GPR151 ag 6.0 | GPR151 confirm inactive | GPR119 ag inactive
COCCNc1nc2ccccn2c(=O)c1/C=C1\SC(=S)NC1=O	GPR151 ag 5.0! | GPR151 confirm inactive | GPR119 ag inactive
CC(C)c1ccc(NC(=O)CSc2nc3ccsc3c(=O)n2NC(=O)COc2ccccc2Br)cc1	none
C=CCn1c(CNC(=O)c2ccco2)nnc1SCC(=O)Nc1cccc(F)c1	GPR151 ag 7.3 | GPR151 confirm inactive | GPR119 ag inactive
CC1(C)Cc2cccc(OCc3ccc(C(=O)Nc4nccs4)cc3)c2O1	none
Nc1ncc(Br)cc1S(=O)(=O)NC1CCCCCCC1	GPR151 ag 7.3 | GPR151 confirm inactive | GPR119 ag inactive
Cc1ccc(S(=O)(=O)Nc2ccccc2C(=O)Nc2ccc(C(=O)O)cc2)cc1	none
Cn1cc(CN[C@H]2C[C@H]3C(=O)N[C@@H](Cc4ccccc4)C(=O)N3C2)c(-c2ccccc2)n1	GPR151 ag 9.8 | GPR151 confirm inactive | GPR119 ag inactive
CC(C)c1csc(CN2CCCC(CNC(=O)c3cccs3)C2)n1 (centres undefined)	GPR151 ag 6.1 | GPR151 confirm inactive | GPR119 ag inactive
COc1ccc(O)c(/C=N/N=c2\sc3ccccc3n2C)c1	none
O=C(CCCC(=O)OCC(=O)c1ccc(Cl)c([N+](=O)[O-])c1)Nc1ccccc1Cl	GPR151 ag 5.1 | GPR151 confirm inactive | GPR119 ag inactive
COc1ccc(CCn2ccc(-c3sc(NCc4ccco4)nc3C)n2)cc1	GPR151 ag 8.0 | GPR151 confirm inactive | GPR119 ag inactive
COc1ccc(CCNC(=O)NC2CC(=O)N(c3ccccc3)C2)cc1 (centres undefined)	GPR151 ag 6.1 | GPR151 confirm inactive | GPR119 ag inactive
O=C(O)CN1C(=O)SC(Nc2ccccc2)C1=O (centres undefined)	none
O=C(Nc1nc(-c2ccncc2)cs1)c1ccc([N+](=O)[O-])s1	none
N#Cc1cccc(NC(=O)CSc2nc(-c3ccccc3)cs2)c1	none
COc1cccc(CC(=O)N2CC[C@@H]3[C@H](CCCN3C(=O)c3sccc3C)C2)c1	none
CCOC(=O)c1nnn(-c2nonc2N)c1CSc1ncccn1	none
Nc1ncnc(N(c2ccccc2)C2CCCCC2)c1[N+](=O)[O-]	none
COc1cc(CNc2ncn[nH]2)ccc1OCc1cccc(C)c1	GPR151 ag 5.1 | GPR151 confirm inactive | GPR119 ag inactive
O=C(NCCO)C1CCCN(c2cccc3c2C(=O)N(C2CCCCCCC2)C3=O)C1 (centres undefined)	GPR151 ag 5.8 | GPR151 confirm inactive | GPR119 ag inactive
COc1ccc(S(=O)(=O)Nc2ccc(Cl)c(N3CCCS3(=O)=O)c2)cc1C	none
O=C(N[C@H]1C[C@H]2C(=O)N3CCC[C@@H]3C(=O)N2C1)c1cccc(F)c1F	none
